PLK1 PBD inh: blocks phosphopeptide binding to human PLK1 polo-box domain | Plk1 PBD binding of FITC phosphopeptide, fluorescence polarization | Potency, µM, most hits filed as inhibitors | hit rate 2.8% among 360,000 | AID 720504; note: series mostly up to about 57 µM; nearly all actives have a fitted effect of over 65% in size
Sfp inh: inhibitors of Bacillus subtilis Sfp phosphopantetheinyl transferase; Q9F4F7; Biochemical Sfp PPTase activity, qHTS; Potency, µM, actives largely listed as inhibitors; hit rate 3.5% among 310,000; AID 1490;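 note: the enzyme is Sfp with the accession as filed and its product quenches rhodamine fluorescence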
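Buffer: 50 mM Hepes-Na pH 7.6, 10 mM MgCl2, 0.01% Nonidet P-40, 0.01% BSA. Enzyme 15 nM, pre-exposed to compound 15 min; substrates then added and fluorescence change tracked over 30 min.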
BAZ2B block: BAZ2B (human) inhibition. hit rate 4.4% among 360,000. Q9UIF8. Potency, µM (titrated, usually from 114 µM), usual class: inhibitors. AlphaScreen BAZ2B-H3K14Ac peptide displacement; note: nearly all actives have a fitted effect of over 60% in size
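Protein-peptide AlphaScreen: BAZ2B 50 nM, b-H3K14Ac 50 nM, 1x PBS pH 7.4 + 0.01% Tween-20. Preincubation 30 min RT; cpd 30 min RT (top 110 uM); beads 20 min RT, light-protected.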
G9a inh: G9a (human) methyltransferase inhibition. hit rate 8.8% among 350,000. Potency, µM (highest dose often 102 µM), most hits filed as inhibitors. G9a H3K9 monomethylation, AlphaScreen, 2 h. Q96KQ7; note: nearly all actives have a fitted effect of over 75% in size
Target sequence (Q96KQ7 913-1193 limits assumed): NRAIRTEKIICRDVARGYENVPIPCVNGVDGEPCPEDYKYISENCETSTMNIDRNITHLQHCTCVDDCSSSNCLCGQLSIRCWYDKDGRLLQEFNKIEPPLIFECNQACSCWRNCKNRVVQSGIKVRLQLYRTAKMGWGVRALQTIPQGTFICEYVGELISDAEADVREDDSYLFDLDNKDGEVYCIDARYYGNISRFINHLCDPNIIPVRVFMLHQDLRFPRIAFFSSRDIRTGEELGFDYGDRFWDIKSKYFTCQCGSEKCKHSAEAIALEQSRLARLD
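Chemiluminescent proximity detection of H3K9 monomethylation, read after 10 min bead incubation in the dark. Reaction: 20 nM G9a, 500 nM biotin-H3K9 peptide, 20 uM SAM cofactor, 2 h, room temperature, following 15 min enzyme-compound preincubation.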
HP1b chromo inh: inhibitors of HP1-beta chromodomain binding to methylated histone tails; hit rate 0.56% among 390,000; AlphaScreen HP1-beta / biotin-H3K9me3 peptide binding; Potency, µM (doses to about 114 µM), hits mostly inhibitors; P83916; note: nearly all actives have a fitted effect of over 70% in size
Target sequence (P83916 whole entry, looked up): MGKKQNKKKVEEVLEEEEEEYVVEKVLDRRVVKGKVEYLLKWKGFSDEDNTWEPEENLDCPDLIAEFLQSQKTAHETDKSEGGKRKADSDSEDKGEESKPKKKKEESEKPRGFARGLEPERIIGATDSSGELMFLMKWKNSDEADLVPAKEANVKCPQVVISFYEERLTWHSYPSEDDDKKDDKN
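HP1-beta protein (50 nM final) preincubated 30 min at room temperature with biotinylated H3(1-18)K9me3 peptide (50 nM) in PBS pH 7.4, 0.01% Tween-20, then compound added for 30 min. AlphaScreen streptavidin donor/nickel chelate acceptor beads (10 ug/mL final), 30 min dark, luminescence read.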
JMJD2A Tudor: blocks the human JMJD2A Tudor domain | hit rate 4.4% among 390,000 | Potency, µM (top dose mostly 114 µM), usual class: inhibitors | O75164 | AID 504339 | AlphaScreen JMJD2A-Tudor / H3K4me3 peptide binding; note: nearly all actives have a fitted effect of over 50% in size
Large screens that a line does not name were inactive. An excerpt weighted towards active compounds, which were near 12% of everything screened. Calls come from the whole dose curve; as a rule, active = well fitted curve in the direction sought with a large enough effect; inconclusive = small, poorly fitted or top-dose-only effect, or another doubt; inactive = no such curve, though single readings can be large; an effect the other way counts as inactive or inconclusive.

COC(=O)[C@]1(CC(C)C)N[C@H](c2ccc(SC3CCCCC3)c(OC)c2)[C@@H]2C(=O)N(C)C(=O)[C@@H]21	none (no result: Sfp inh)
CN(CCCn1ccc(N)nc1=O)Cc1ccco1	none (no result: Sfp inh, BAZ2B block, G9a inh, HP1b chromo inh, JMJD2A Tudor)
COc1ccc(S(=O)(=O)n2nc(C)c(S(=O)(=O)N3CCCCC3)c2C)cc1	JMJD2A Tudor inconclusive (no result: PLK1 PBD inh, Sfp inh)
NC(=O)C1CCCN(C(=S)NCc2ccc3c(c2)OCO3)C1 (stereo unspecified)	PLK1 PBD inh inconclusive, G9a inh 50µM
COc1ccc(NC(=S)Nc2ncccc2C)c(OC)c1	PLK1 PBD inh inconclusive, BAZ2B block 40µM, G9a inh inconclusive, HP1b chromo inh inconclusive, JMJD2A Tudor 50µM
Cc1ccc2[nH]cc(C(c3ccccc3)c3cccs3)c2c1 (stereo unspecified)	none (no result: PLK1 PBD inh, Sfp inh)
COc1ccc(CCN(C)Cc2c(O)ccc3cc(Br)ccc23)cc1OC	PLK1 PBD inh inconclusive, G9a inh 25.1µM
COc1ccc(NC(=O)CSc2ccc(-c3ccco3)nn2)cc1OC	Sfp inh 45µM, G9a inh inconclusive
CCn1c(SCC(=O)Nc2cccc(NC(C)=O)c2)nnc1-c1ccco1	none
COc1ccc(NS(=O)(=O)c2cc(NC(=O)C3CCCO3)ccc2N2CCCCC2)cc1 (stereo unspecified)	G9a inh 39.8µM
CCCNC(=S)N(Cc1ccccc1)Cc1nc2ccccc2c(=O)[nH]1	G9a inh 7.1µM
CC(C)=CCc1c2c(c3occ(-c4ccc(O)c(O)c4)c(=O)c3c1O)C=CC(C)(C)O2	HP1b chromo inh inconclusive, JMJD2A Tudor 22.4µM (no result: BAZ2B block, G9a inh)
Cc1c(C(=O)N(C)C)c2ccc(Cl)cc2n1O	G9a inh 3.16µM
Cc1cc(=O)[nH]c2c1c(C)nn2C1CCOC(C)(C)C1 (stereo unspecified)	none
COc1ccccc1NC(=O)CC(NC1CCCCC1)C(=O)O (stereo unspecified)	G9a inh 50.1µM
CN(C)S(=O)(=O)c1cccc(NC(=O)c2cncc(Br)c2)c1	Sfp inh inconclusive
CN(CCc1ccccn1)C(=O)CCC1CCCN(C(=O)c2ccsc2)C1 (stereo unspecified)	none (no result: G9a inh)
COC(=O)c1ccc(Cn2nnc3sc4c(c3c2=O)CCCC4)cc1	none (no result: PLK1 PBD inh, Sfp inh)
COCCNC(=O)C(=O)NNC(=O)COc1ccc(OC)cc1	PLK1 PBD inh inconclusive, G9a inh 25.1µM
Cc1sc(-n2cccc2)c(C(C)NC(=O)Nc2ccccc2Cl)c1C (stereo unspecified)	JMJD2A Tudor inconclusive (no result: PLK1 PBD inh, Sfp inh)
Cc1ccc(Cl)c(OCC(=O)Nc2sc(C)c(C)c2C#N)c1	G9a inh 45µM
O=C(COC(=O)c1ccccc1Cl)Nc1ccc2[nH]c(=O)[nH]c2c1	none (no result: Sfp inh)
COC(=O)c1ccc(NC(=O)CSc2ccccn2)cc1	G9a inh inconclusive
Nc1nnnn1/N=C/c1ccccc1C(F)(F)F	PLK1 PBD inh 3.4µM
CCC(=O)Nc1nc(C)c(-c2csc(Nc3ccc(S(=O)(=O)Nc4cc(C)on4)cc3)n2)s1	G9a inh 50µM (no result: PLK1 PBD inh, HP1b chromo inh, JMJD2A Tudor)
COCCn1c2nc(=O)n(-c3ccccc3)c(=O)c-2nc2ccccc21	PLK1 PBD inh 3.77µM (no result: Sfp inh, BAZ2B block, G9a inh, HP1b chromo inh, JMJD2A Tudor)
O=C1CCSc2ccc(S(=O)(=O)Nc3cccc(C(F)(F)F)c3)cc2N1	none (no result: PLK1 PBD inh, Sfp inh)
CC1CCN(C(=O)CSc2nc(-c3ccc(C(C)C)cc3)no2)CC1	none (no result: PLK1 PBD inh, Sfp inh)
CC(=O)C1=C(O)C(=O)N(CCC(=O)O)C1c1ccccc1Cl (stereo unspecified)	BAZ2B block inconclusive, JMJD2A Tudor 22.4µM
Cn1c(CNS(=O)(=O)c2ccc(F)cc2)n[nH]c1=S	G9a inh inconclusive, JMJD2A Tudor 11µM
O=C1[C@H]2[C@H]3[C@H](O)[C@H](O)C/C(=N/OCc4ccccc4)[C@H]3CC[C@@H]2C(=O)N1C1CCCCC1	none (no result: PLK1 PBD inh, BAZ2B block, G9a inh, HP1b chromo inh, JMJD2A Tudor)
CC1(C(=O)NS(=O)(=O)c2ccc(Cl)s2)CCN1C(=O)c1ccccc1CCc1ccccc1 (stereo unspecified)	none (no result: Sfp inh, BAZ2B block, G9a inh, HP1b chromo inh, JMJD2A Tudor)
O=C(Nc1ccc(F)cc1)c1nc[nH]c1C(=O)O	BAZ2B block 4.5µM, JMJD2A Tudor 10µM
Cc1cccc(CSCCNC(=O)C2CCN(S(=O)(=O)Cc3ccccc3)CC2)c1	BAZ2B block inconclusive, G9a inh inconclusive (no result: PLK1 PBD inh, Sfp inh)
CCOC(=O)c1ccc(NC(=O)CSc2nc(-c3cccs3)cc(C(F)(F)F)c2C#N)cc1	none (no result: PLK1 PBD inh, Sfp inh)
Cc1c(C)c2ccc(OCC(=O)NCCCn3ccnc3)cc2oc1=O	JMJD2A Tudor 22.4µM
COc1ccc(-c2nn(-c3ccccc3)cc2C2NC(=O)NC(C)=C2C(=O)OC(C)C)cc1Cl (stereo unspecified)	G9a inh inconclusive (no result: PLK1 PBD inh, Sfp inh)
CCc1cc(C(=O)N2CCCC(CNC(=O)c3ccc(-c4ccccc4)cc3)C2)no1 (stereo unspecified)	none
Cc1ccc(C)c(S(=O)(=O)Nc2ccc(O)c(Sc3ncn[nH]3)c2)c1	PLK1 PBD inh inconclusive, Sfp inh inconclusive, G9a inh 44.7µM
CCn1c(=O)c2cc(C(=O)N3CCOCC3)sc2c2ccccc21	none
O=C(Nc1cccc(C(=O)OCc2cc(=O)n3nc(C4CC4)sc3n2)c1)c1ccc(F)cc1	none (no result: PLK1 PBD inh, Sfp inh)
C/C(=N/NC(=O)c1cnccn1)c1cccs1	BAZ2B block inconclusive, JMJD2A Tudor 25µM
COc1ccc(N2CCN(C(CNC(=O)C(=O)NCc3cccs3)c3ccco3)CC2)cc1 (stereo unspecified)	PLK1 PBD inh inconclusive, BAZ2B block inconclusive, G9a inh 40µM
CCn1nc(C)cc1-c1nnc(Sc2ncc([N+](=O)[O-])s2)n1C	PLK1 PBD inh inconclusive, Sfp inh 45µM, G9a inh 6.3µM, JMJD2A Tudor inconclusive
COc1ccccc1NC(=O)C(=O)N/N=C(\C)CC(=O)Nc1ccccn1	BAZ2B block 79µM (no result: G9a inh)
CC(NC(=O)Cn1c(=O)oc2cc(S(=O)(=O)NCc3ccccc3)ccc21)c1ccccc1 (stereo unspecified)	none (no result: PLK1 PBD inh, Sfp inh)
CN(C)c1ccc(N2CN=C3SCC(=O)N3C2)cc1	Sfp inh inconclusive, BAZ2B block 25.1µM, G9a inh inconclusive, HP1b chromo inh 56.2µM, JMJD2A Tudor 50.1µM
Cc1occc1-c1nnc(-c2cc([N+](=O)[O-])cc([N+](=O)[O-])c2)o1	Sfp inh inconclusive, BAZ2B block inconclusive, G9a inh 32µM
CN1CCN(c2cc3c(c4c2[nH]c2ccccc24)C(=O)CC(C)(C)C3)CC1	Sfp inh inconclusive, G9a inh 56µM, JMJD2A Tudor inconclusive
NC1=NC2(CCCC2)N=C(Nc2ccccc2)N1	JMJD2A Tudor 35.5µM
N#Cc1cccc(NC(=O)N2CC[C@@]3(CCCN(C(=O)c4cc(C(F)(F)F)cc(C(F)(F)F)c4)C3)C2)c1	none (no result: PLK1 PBD inh, BAZ2B block, HP1b chromo inh, JMJD2A Tudor)
C#CCOCCOCCOCCNc1nc(N2CCN(C(=O)[C@H]([C@@H](C)CC)n3cc([C@@H](N)CC(C)C)nn3)CC2)nc(N2CCN(C(=O)[C@H](Cc3ccc(O)cc3)n3cc([C@@H](N)C(C)CC)nn3)CC2)n1 (stereo partly specified)	BAZ2B block 79.4µM, JMJD2A Tudor inconclusive
O=S(=O)(NC1CCCCCCC1)c1ccccc1	none
O=C(On1c(-c2ccccc2)nc2ccccc2c1=O)c1ccco1	PLK1 PBD inh 16.8µM, G9a inh inconclusive, JMJD2A Tudor 89.1µM
CC(=O)c1ccc(N2CCN(S(=O)(=O)c3c(C)[nH]c(C)c3C(=O)N3CCCC3)CC2)cc1	none (no result: G9a inh)
COc1ccc(OC(=O)c2nc(SCc3ccccc3C)ncc2Cl)cc1	none (no result: PLK1 PBD inh, Sfp inh)
COc1cccc(-c2nc(NCC3CCCO3)c3ccccc3n2)c1O (stereo unspecified)	BAZ2B block inconclusive, G9a inh inconclusive, JMJD2A Tudor inconclusive
